Screens from PubChem BioAssay.
PLCg1 inh: inhibitors of human phospholipase C gamma1; purified PLC-gamma1, fluorogenic substrate, fluorescence; AID 720700; inhibition, % at 12.2 µM; P19174; hit rate 0.84% among 370,000; in the data active means inhibition above about 9.5%
ADAM10 inh: inhibitors of human ADAM10; O14672; recombinant ADAM10, EDANS/DABCYL FRET peptide cleavage, 3 h; inhibition, % at 7 µM; hit rate 0.62% among 370,000;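 active means inhibition above a per-campaign cutoff equal to the mean of compounds falling between control-based bounds plus 3 SD, cut at about 20% in these data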;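 further: 0% = DMSO wells while the 100% control is not disclosed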
KLK7 zymogen act: proKLK7 (human) activation, primary screen. P49862. purified proKLK7, EDANS-DABCYL substrate fluorescence; 100% is mature enzyme control, 0% vehicle. activation, % at 7 µM. hit rate 0.9% among 370,000. AID 652039;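 active means activation above the mean of all tested compounds plus 3 SD, computed per campaign excluding outliers beyond control limits, cut at about 13% in these data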
ADAM17 inh: inhibits human ADAM17. P78536. recombinant ADAM17, EDANS/DABCYL FRET peptide cleavage. inhibition, % at 6.95 µM. hit rate 0.83% among 370,000. AID 720648;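 active means inhibition above the mean of compounds lying between control limits plus 3 SD, set per campaign, cut at about 8.5% in these data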;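 further: 0% = DMSO-only wells as the low control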
sPLA2-III inh: Blocks human group III sPLA2 activity | QFRET BODIPY PC-A2 liposome hydrolysis, fluorescence | inhibition, % at 12.2 µM | hit rate 0.56% among 370,000 | AID 743126;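 active means inhibition above mean plus 3 SD of compounds lying within the high and low control bounds, cut at about 19% in these data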;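 further: 0% = median of test compound wells and 100% = no enzyme DMSO wells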
PLC-beta3 inh: blocks human PLC-beta3 enzyme activity; Q01970; Purified PLC-beta3, fluorogenic substrate, fluorescence; inhibition, % at 12.2 µM; hit rate 0.18% among 370,000; AID 720704; in the data active means inhibition above about 11%;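 further: 0% = median of compound wells on plate and 100% = full blocker control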
Target sequence (Q01970 whole entry, looked up): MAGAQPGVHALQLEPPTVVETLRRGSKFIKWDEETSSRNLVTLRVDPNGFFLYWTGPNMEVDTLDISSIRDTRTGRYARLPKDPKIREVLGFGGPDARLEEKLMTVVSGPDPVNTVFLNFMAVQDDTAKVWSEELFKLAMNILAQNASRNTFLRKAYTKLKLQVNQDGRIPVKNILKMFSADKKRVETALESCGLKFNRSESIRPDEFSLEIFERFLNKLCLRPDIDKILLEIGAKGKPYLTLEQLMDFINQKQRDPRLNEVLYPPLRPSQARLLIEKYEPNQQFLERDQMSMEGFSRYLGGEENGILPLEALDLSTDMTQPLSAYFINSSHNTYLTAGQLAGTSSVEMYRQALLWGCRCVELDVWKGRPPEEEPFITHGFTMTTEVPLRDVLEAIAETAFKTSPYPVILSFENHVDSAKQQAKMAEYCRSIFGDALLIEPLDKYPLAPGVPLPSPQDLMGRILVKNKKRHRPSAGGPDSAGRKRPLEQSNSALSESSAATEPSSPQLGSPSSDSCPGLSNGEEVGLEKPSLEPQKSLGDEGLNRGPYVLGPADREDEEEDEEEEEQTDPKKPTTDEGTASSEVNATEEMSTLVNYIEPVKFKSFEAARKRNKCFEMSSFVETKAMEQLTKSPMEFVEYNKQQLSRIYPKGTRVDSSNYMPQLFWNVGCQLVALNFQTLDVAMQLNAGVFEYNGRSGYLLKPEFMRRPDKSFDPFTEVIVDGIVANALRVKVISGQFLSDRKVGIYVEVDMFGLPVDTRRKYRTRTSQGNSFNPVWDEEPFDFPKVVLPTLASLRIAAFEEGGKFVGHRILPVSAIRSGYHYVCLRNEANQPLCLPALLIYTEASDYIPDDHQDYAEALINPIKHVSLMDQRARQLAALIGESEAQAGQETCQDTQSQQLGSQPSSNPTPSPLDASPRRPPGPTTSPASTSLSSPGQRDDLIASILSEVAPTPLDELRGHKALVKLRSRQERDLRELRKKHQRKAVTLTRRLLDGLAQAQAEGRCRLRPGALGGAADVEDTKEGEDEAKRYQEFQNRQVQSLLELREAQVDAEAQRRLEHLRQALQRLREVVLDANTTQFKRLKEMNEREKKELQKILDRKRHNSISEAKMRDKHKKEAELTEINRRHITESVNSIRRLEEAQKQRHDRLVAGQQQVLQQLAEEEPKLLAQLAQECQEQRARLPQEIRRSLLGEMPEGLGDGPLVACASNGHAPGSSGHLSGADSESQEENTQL
ADAM10 ctr: ADAM10 inhibition, counter-screen for ADAM17 exosite hits | shares compounds with ADAM17 inh | recombinant ADAM10, EDANS/DABCYL FRET peptide cleavage, 3 h | inhibition, % at 6.95 µM | hit rate 47% among 2,900;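 active means mean inhibition over the triplicate runs exceeds the activity threshold set in the earlier primary screen, cut at about 20% in these data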;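 further: 0% = DMSO wells and 100% = marimastat wells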
ADAM17 confirm: confirmation of inhibitors of human ADAM17; hit rate 65% among 2,900; AID 743257; recombinant ADAM17, EDANS/DABCYL QFRET peptide cleavage; inhibition, % at 6.95 µM; shares compounds with ADAM17 inh;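 active means mean inhibition across replicates above the hit cutoff set in the primary screen, cut at about 8.5% in these data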;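 further: 0% = DMSO wells and 100% = marimastat wells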
Numbers without * were called inactive; i = inactive; / = not tested or not shown. Rows were chosen to be rich in hits. Some 3.4% of all compounds tested hit in one or more screens of this group.

SMILES	PLCg1 inh	ADAM10 inh	KLK7 zymogen act	ADAM17 inh	sPLA2-III inh	PLC-beta3 inh	ADAM10 ctr	ADAM17 confirm
C=CCN1C(=O)[C@H](CC(=O)NCc2cccc(C(F)(F)F)c2)[C@@]2(C(=O)OCC)CCCC=C12	-1.8	0.4	0.6	-5.7	-12.8	2.6	/	/
CC(=O)NCCNC(=O)C1Cc2c(-c3cccc(NC(C)=O)c3)ccnc2O1 (stereo unspecified)	3.5	-3.3	-0.2	-2.3	7.4	4.2	/	/
CC(C)(C)OC(=O)NCCOC(=O)c1[nH]cnc1C(=O)NCc1ccccc1	5.4	11.5	-0.4	10.8*	-20.3	9.5	5.6	2.1
CC(C)(C)c1ccc(-c2nnc(SCC(=O)Nc3ccccc3-c3ccccc3)n2Cc2ccco2)cc1	-0.3	17.0	0.4	11.4*	-7.3	1.2	20.4*	17.1*
CC(C)(C)C1CCC(=O)C(C2(O)C(=O)Nc3ccccc32)C1 (stereo unspecified)	5.9	2.6	-0.6	12.0*	-11.1	8.6	-3.3	1.5
COC(=O)c1ccc(-c2ccc3c(c2)[C@]2(CCC[C@@H](OCc4ccccc4)[C@@H]2NC(=O)CCc2ccccc2)C(=O)N3Cc2ccccc2)cc1	-9.1	-114.8	-1.0	-20.9	-2.4	-13.7	/	/
O=C(NC1CCCC1)c1n[nH]c2ccccc12	2.7	-7.2	-0.3	-5.8	1.9	-1.5	/	/
OC1CCCN(Cc2cccc3ccccc23)C1 (stereo unspecified)	4.7	6.6	-0.2	0.9	2.9	1.8	/	/
CC(C)(C)OC(=O)NCc1ccc(NC(=O)c2nc[nH]c2C(=O)N[C@@H](Cc2ccccc2)C(=O)OC(C)(C)C)cc1	-2.2	17.4	-5.5	8.9*	-11.0	2.8	46.2*	23.3*
C[C@@H](NC(=O)c1nc[nH]c1C(=O)N[C@@H](Cc1ccccc1)C(=O)OCc1ccccc1)c1ccccc1	4.6	14.5	-0.5	11.6*	-4.0	1.8	29.9*	16.7*
Cc1ccc2c(c1)N(S(=O)(=O)c1ccc(CN3C(=O)c4cccnc4C3=O)cc1)CCO2	3.9	-5.0	0.1	-0.5	0.7	-3.8	/	/
Cn1c(SCC(=O)Nc2ccc(S(=O)(=O)Nc3nccs3)cc2)nc2sc3c(c2c1=O)CCCC3	0.9	11.1	-0.7	2.4	-20.3	-1.1	/	/
CCOc1ccc(NC(=O)CN2CCN(c3ccc(F)cc3)CC2)cc1S(=O)(=O)N1CCCC1	6.5	-0.9	0.3	10.5*	-2.8	6.7	2.4	4.5
CC(C)(C)OC(=O)N1CCC[C@H]1c1nnc(SCc2ccc(Cl)cc2)o1	-2.2	-4.4	0.1	0.5	0.3	-3.8	/	/
CN(c1ccc(C(=O)Nc2ccc3c(c2)OCCO3)cc1)S(C)(=O)=O	6.0	9.9	-0.3	9.4*	-5.2	6.1	0.6	1.9
CCc1ccc(NC2=CC(=O)CC(c3ccco3)C2)cc1 (stereo unspecified)	-8.8	14.5	-1.8	9.6*	15.8	-11.5	-6.0	2.4
OC1(c2ccccc2)CC(c2ccccc2)c2ccccc2O1 (stereo unspecified)	2.5	14.2	-0.1	9.2*	-17.2	1.9	30.4*	15.8*
CCS(=O)(=O)C(C)(CCl)C(=O)Nc1ccc(C(=O)OC)cc1 (stereo unspecified)	-1.3	-2.9	0.6	-0.8	-11.9	-5.5	/	/
COc1ccc(CN(C(=O)c2oc3cc(C)c(C)cc3c2C)C2CCS(=O)(=O)C2)cc1OC (stereo unspecified)	3.8	5.8	0.1	9.7*	-7.0	-6.1	12.8	9.4*
COC(=O)C1=C(C)N(Cc2ccc(Cl)cc2)C(=S)NC1c1ccccc1 (stereo unspecified)	1.4	10.4	0.2	3.0	6.7	-0.9	/	/
CC(C)Oc1ccc(C(=O)Nc2ccc(Cl)c(S(=O)(=O)Nc3ccc(Cl)cc3)c2)cc1	7.9	17.8	0.0	10.0*	-15.2	1.8	26.2*	16.1*
Cc1ccc(S(=O)(=O)N2CCCc3cc(NC(=O)c4c(F)cccc4F)ccc32)cc1	0.3	16.7	1.0	12.5*	-2.2	-8.4	27.4*	13.8*
O=C(NC(=S)Nc1cccc(O)c1)c1cncc(Br)c1	0.1	-0.5	-0.4	-3.0	13.1	-5.2	/	/
CCN(CC)C(=O)CC[C@H]1CC[C@]2(CCCN(S(=O)(=O)C3CCCCC3)C2)O1	0.6	3.1	-0.2	0.1	3.0	-0.3	/	/
COC(=O)c1ccc(COc2ccccc2/C=N/NC(=O)c2cccnc2)cc1	2.4	4.6	-12.6	8.7*	13.0	6.7	16.3	7.0
SMILES	PLCg1 inh	ADAM10 inh	KLK7 zymogen act	ADAM17 inh	sPLA2-III inh	PLC-beta3 inh	ADAM10 ctr	ADAM17 confirm
CC(C)(C)c1ccc(-c2nnc(SCC(=O)Nc3ccc(S(=O)(=O)Nc4nccs4)cc3)n2Cc2ccco2)cc1	-1.1	9.6	0.6	9.6*	0.3	-7.8	22.6*	13.3*
CCOc1ccc(-n2c(SCC(=O)Nc3cccc4ccccc34)nnc2-c2ccccc2)cc1	-2.3	-4.5	0.0	-1.3	-0.4	1.9	/	/
Cc1ccccc1NC(=O)CSc1nc(=O)n(CCN2CCOCC2)c2c1CCCC2	2.8	4.0	0.7	-3.2	2.9	0.6	/	/
O=C(NC1=NCCS1)c1cc(-c2cccc(Br)c2)nc2ccccc12	0.5	15.3	-0.5	9.1*	-11.6	-0.2	14.5	9.3*
COc1cccc(-c2nnc(SCC(=O)Nc3ccc(Oc4ccccc4)cc3)n2Cc2ccco2)c1	0.5	9.2	0.9	9.1*	-13.0	-4.6	26.7*	15.9*
COC(=O)C1=C(C)N(c2cccc(C)c2)C(=O)/C1=C\c1cccs1	0.9	12.1	0.1	8.7*	-25.7	-1.2	5.0	5.1
CC12CCC(=O)C=C1CCC1C2C(O)CC2(C)C(c3csc(N)n3)CCC12 (stereo unspecified)	-4.6	1.0	0.5	-1.2	-17.5	-5.1	/	/
CCC1(C)Cc2ccccc2-c2nc(NCCO)n(-c3ccc(C)cc3)c(=O)c21 (stereo unspecified)	i	i	-4.7	i	-9.7	i	/	/
CCCOc1ccc(C2/C(=C(\O)c3c(C)[nH]c(C(=O)OC)c3C)C(=O)C(=O)N2CCN(C)C)cc1 (stereo unspecified)	1.5	-8.1	-0.3	9.9*	7.6	1.2	1.7	3.2
COc1ccc(C2OC(CCc3ccccc3)CC3=C2C(=O)OC(C)(C)O3)cc1 (stereo unspecified)	2.4	5.6	0.8	8.7*	5.7	3.6	7.8	5.8
CCOC(=O)c1sc(SC)c2c1CCCC2=O	6.6	14.8	-0.1	9.3*	7.1	8.7	-5.2	-0.4
COc1ccccc1Cc1c(-c2cccc(Br)c2)nc2ccc(C)cn12	-12.5	-45.1	-2.2	-2.0	0.0	-21.9	/	/
NS(=O)(=O)c1ccc(N/N=C2/CCCCC2C2CCCCC2)c([N+](=O)[O-])c1 (stereo unspecified)	3.9	18.2	0.5	11.7*	-9.4	4.5	17.4	8.7*
